Bioassay records from PubChem BioAssay.
Sfp PPTase inh: inhibitors of Bacillus subtilis Sfp phosphopantetheinyl transferase; 3.5% of 310,000 active; Q9F4F7; AID 1490; Biochemical Sfp PPTase activity, qHTS; Potency, µM, for inactives: largest response in the series, negative = inhibition, most hits filed as inhibitors;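 further: the enzyme is Sfp with the accession as filed and its product quenches rhodamine fluorescence; 0% = enzyme reaction without inhibitor and -100% = no enzyme wells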
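Step 1, compound plus 15 nM Sfp-PPTase, 15 min, room temperature. Step 2, add rhodamine-CoA (5 uM) and BHQ-2-YbbR (12.5 uM). Step 3, read 525/598 nm fluorescence at 0 and 30 min.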
BAZ2B block: BAZ2B (human) inhibition | AID 504333 | 4.4% of 360,000 active | Potency, µM (titrated, usually from 114 µM), for the others: at the top dose activity change, negative = inhibition, usual class: inhibitors | AlphaScreen BAZ2B-H3K14Ac peptide displacement | Q9UIF8; further: on the % scale 0 is the no-effect control and ±100 the full control effect; nearly all actives have a fitted effect of over 60% in size
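Compounds, titrated to a top concentration of 110 uM, were incubated 30 min at room temperature with preformed BAZ2B/acetyl-K14 H3 peptide complex (50 nM each). Proximity signal was measured by AlphaScreen after 20 min with beads.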
HP1b chromo inh: inhibitors of HP1-beta chromodomain binding to methylated histone tails; P83916; AlphaScreen HP1-beta / biotin-H3K9me3 peptide binding; Potency, µM (titrated, usually from 114 µM), for inactives: at the highest dose activity change, negative = inhibition, actives largely listed as inhibitors; 0.56% of 390,000 active; AID 540317; further: nearly all actives have a fitted effect of over 70% in size
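AlphaScreen: HP1-beta (50 nM) preformed 30 min with biotin-H3(1-18)K9me3 peptide (50 nM) in PBS pH 7.4, 0.01% Tween-20. Compound added for 30 min at RT, then streptavidin donor/nickel chelate acceptor beads (10 ug/mL) for 30 min.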
JMJD2A Tudor: blocks the human JMJD2A Tudor domain; AlphaScreen JMJD2A-Tudor / H3K4me3 peptide binding; 4.4% of 390,000 active; Potency, µM (titrated, usually from 114 µM), inactives show at the highest dose activity change, negative = inhibition, most hits filed as inhibitors; O75164; AID 504339; further: on the % scale 0 is the no-effect control and ±100 the full control effect; nearly all actives have a fitted effect of over 50% in size
Target sequence (O75164 whole entry, looked up, the tested form may be a part): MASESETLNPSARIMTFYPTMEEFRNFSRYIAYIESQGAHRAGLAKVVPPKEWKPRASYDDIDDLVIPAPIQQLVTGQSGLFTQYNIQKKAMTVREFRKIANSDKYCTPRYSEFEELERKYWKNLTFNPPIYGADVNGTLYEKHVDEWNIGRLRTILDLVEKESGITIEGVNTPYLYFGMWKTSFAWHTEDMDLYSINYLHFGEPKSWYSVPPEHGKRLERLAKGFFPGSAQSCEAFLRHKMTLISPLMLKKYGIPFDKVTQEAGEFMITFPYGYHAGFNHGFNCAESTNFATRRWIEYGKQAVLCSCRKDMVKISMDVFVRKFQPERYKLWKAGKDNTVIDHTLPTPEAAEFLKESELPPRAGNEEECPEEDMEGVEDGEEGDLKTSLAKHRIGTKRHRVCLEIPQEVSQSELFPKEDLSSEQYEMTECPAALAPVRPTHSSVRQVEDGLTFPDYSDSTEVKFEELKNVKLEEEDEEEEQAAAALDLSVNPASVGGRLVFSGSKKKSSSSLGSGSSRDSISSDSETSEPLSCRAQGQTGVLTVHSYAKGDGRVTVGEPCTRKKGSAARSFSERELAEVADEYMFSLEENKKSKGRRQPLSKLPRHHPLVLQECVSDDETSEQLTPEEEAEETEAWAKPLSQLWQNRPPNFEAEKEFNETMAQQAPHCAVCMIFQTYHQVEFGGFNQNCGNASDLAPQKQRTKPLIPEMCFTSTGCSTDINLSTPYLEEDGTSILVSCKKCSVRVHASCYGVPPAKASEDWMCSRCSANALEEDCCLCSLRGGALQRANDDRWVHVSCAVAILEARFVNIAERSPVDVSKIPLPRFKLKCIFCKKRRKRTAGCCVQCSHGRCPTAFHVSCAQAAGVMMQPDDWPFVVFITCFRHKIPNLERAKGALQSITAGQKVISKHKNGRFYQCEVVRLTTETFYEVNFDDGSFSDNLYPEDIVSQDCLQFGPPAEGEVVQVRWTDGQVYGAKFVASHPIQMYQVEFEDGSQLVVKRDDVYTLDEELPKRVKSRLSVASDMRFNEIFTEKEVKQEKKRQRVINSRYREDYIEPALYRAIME
G9a block: blocks human histone lysine methyltransferase G9a | Potency, µM (titrated, usually from 102 µM), inactives show at the top dose activity, negative = inhibition, most hits filed as inhibitors | 8.8% of 350,000 active | G9a H3K9 monomethylation, AlphaScreen, 2 h; further: on the % scale 0 is the no-effect control and ±100 the full control effect; nearly all actives have a fitted effect of over 75% in size
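Compounds were preincubated with 20 nM G9a for 15 min, after which biotinylated H3K9 peptide (500 nM) and SAM (20 uM) started a 2 h room-temperature reaction. Monomethylated product was quantified by antibody-based AlphaScreen chemiluminescence.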
Active calls of the source: *; ! = a repeat was not active; [ ] = another dose, or the depositor's remark. This is a sample that favours compounds with a hit; in the whole collection about 12% have one here. The call rests on the fitted dose curve; in most records, active means well fitted curve in the direction sought with a large enough effect; inconclusive means small, poorly fitted or top-dose-only effect, or another doubt; inactive means no such curve, though single readings can be large; an effect the other way counts as inactive or inconclusive. Potency means the concentration at half of the fitted maximal effect.

How did CCCCCCNS(=O)(=O)c1ccc(OC)c(OC)c1 do in these assays?
Sfp PPTase inh: 11.4%; BAZ2B block: 4.7%; HP1b chromo inh: 19.9%; JMJD2A Tudor: 2.2%; G9a block: -28.5%

How did Cc1ccc(NC(=O)CSc2nc(-c3cccs3)nc3cc(=O)[nH]n23)cc1C do in these assays?
BAZ2B block: 50.1µM*; HP1b chromo inh: -21.2%; JMJD2A Tudor: 79.4µM*; G9a block: 24.7%[12.7 µM]

What do the screens show for `NC(=O)[C@@H]1CCCNc2c(I)cc([N+](=O)[O-])cc2C(=O)N[C@@H](Cc2ccccc2)C(=O)N[C@@H](Cc2cnc[nH]2)C(=O)N1`?
Sfp PPTase inh: -5.4%; BAZ2B block: 50.1µM*; HP1b chromo inh: 7.5%; JMJD2A Tudor: inconclusive; G9a block: 8.91µM*

Results for COC(=O)[C@@]1(Cc2ccc(F)cc2)[C@H]2c3cc(C(=O)N4CCCC4)n(CCF)c3C[C@H]2CN1C(=O)c1ccccc1 ?
Sfp PPTase inh: -4.8%

What do the screens show for `COC(=O)/C(=C/Nc1ccc(O)cc1)[N+](=O)[O-]`?
Sfp PPTase inh: -19.7%; BAZ2B block: -5.1%; HP1b chromo inh: 9.8%; JMJD2A Tudor: inconclusive; G9a block: 2µM*

Results for CC(C)(C)Sc1ccc2nc3c(n2c1)CCCC3 ?
Sfp PPTase inh: -11.7%; BAZ2B block: inconclusive; HP1b chromo inh: 3.9%; JMJD2A Tudor: -29.8%; G9a block: 50.1µM*

What do the screens show for `COC(=O)c1sccc1NC(=S)Nc1ccccc1`?
Sfp PPTase inh: 19.3%; BAZ2B block: -6.3%; HP1b chromo inh: 11.9%; JMJD2A Tudor: -15.2%; G9a block: 50.1µM*

How did N#Cc1c(-c2ccc(Cl)cc2)no[n+]1[O-] do in these assays?
JMJD2A Tudor: -26.2%

How did Fc1ccc(NC(=S)Nc2nccs2)cc1 do in these assays?
Sfp PPTase inh: inconclusive; BAZ2B block: -13.9%; HP1b chromo inh: -27.6%; JMJD2A Tudor: -21.0%; G9a block: inconclusive

Results for CC(=O)O[C@H]1C(=O)[C@@]2(C)[C@H]([C@H](OC(=O)c3ccccc3)[C@]3(O)C[C@H](OC(=O)[C@H](O)[C@@H](NC(=O)c4ccccc4)c4ccccc4)C(C)=C1C3(C)C)[C@]1(OC(C)=O)CO[C@@H]1C[C@@H]2O ?
Sfp PPTase inh: 50.1µM*!; BAZ2B block: 10.2%; HP1b chromo inh: 26.2%; JMJD2A Tudor: -10.1%; G9a block: 6.6%[12.7 µM]

How did Cc1c(/C=N\NC(=O)C2COc3ccccc3O2)c2ccccc2n1C (stereo not given) do in these assays?
Sfp PPTase inh: -15.4%; BAZ2B block: inconclusive; HP1b chromo inh: -1.9%; JMJD2A Tudor: inconclusive; G9a block: -2.6%[59 µM]

What do the screens show for `N[C@H](Cc1cnc[nH]1)C(=O)O`?
Sfp PPTase inh: -4.7%; G9a block: 24.3%[59 µM]

What do the screens show for `Cc1nonc1CN(C)C(=O)CC1C(=O)NCCN1Cc1cccc(C(F)(F)F)c1` (stereo not given)?
Sfp PPTase inh: -25.2%; BAZ2B block: -8.1%; HP1b chromo inh: 43.8%; JMJD2A Tudor: -16.1%; G9a block: 50.1µM*

How did S=C(NCCc1ccccc1)Nc1ccccc1N1CCOCC1 do in these assays?
Sfp PPTase inh: 0.1%; BAZ2B block: -27.5%; HP1b chromo inh: 23.7%; JMJD2A Tudor: -14.2%; G9a block: -34.5%[12.7 µM]

Results for COc1ccc(-n2sc3c(c2=S)-c2cc(OC)ccc2NC3(C)C)cc1 ?
Sfp PPTase inh: inconclusive; BAZ2B block: 11.2µM*; HP1b chromo inh: 10µM*; JMJD2A Tudor: 3.16µM*; G9a block: 10µM*

Results for COC(=O)[C@@]1(Cc2ccccc2)[C@H]2c3cc(C(=O)N(C)C)n(CCN4CNCC4=O)c3C[C@H]2CN1C(=O)c1ccccc1 ?
Sfp PPTase inh: 8.0%

How did CN(C)c1ccc(C(CNC(=O)c2ccccc2)c2c[nH]c3ccccc23)cc1 (stereo not given) do in these assays?
Sfp PPTase inh: 30.8%; BAZ2B block: 14.1µM*; HP1b chromo inh: 39.8µM*; JMJD2A Tudor: inconclusive; G9a block: 8.91µM*

Results for O=C(N/N=C/c1ccc([N+](=O)[O-])o1)C(O)c1ccccc1 (stereo not given) ?
Sfp PPTase inh: 6.2%; BAZ2B block: -0.1%; HP1b chromo inh: 51.2%; JMJD2A Tudor: -7.4%; G9a block: -4.3%

What do the screens show for `Cc1ccccc1OCC(O)CN1CCN(CCN2C(=O)c3cccc4cccc(c34)C2=O)CC1` (stereo not given)?
Sfp PPTase inh: 12.5%; BAZ2B block: inconclusive; HP1b chromo inh: -24.4%; JMJD2A Tudor: inconclusive; G9a block: 79.4µM*

Results for COC(=O)[C@@]1(Cc2ccc(OC)cc2)[C@H]2c3cc(C(=O)N(C)C)n(CCc4ccc(OC)c(Br)c4)c3C[C@H]2CN1C(=O)c1ccccc1 ?
Sfp PPTase inh: -6.9%; BAZ2B block: inconclusive; G9a block: 39.8µM*

Results for Cc1ccc(N(CC(O)Cn2c3ccccc3c3ccccc32)S(C)(=O)=O)cc1 (stereo not given) ?
Sfp PPTase inh: 2.4%; BAZ2B block: -1.4%; HP1b chromo inh: 7.4%; JMJD2A Tudor: -23.8%; G9a block: 16.9%[12.7 µM]

How did CC1=NN(c2ccccc2)C(=O)/C1=C\c1cc(C)n(C)c1C do in these assays?
Sfp PPTase inh: -4.0%; BAZ2B block: inconclusive; HP1b chromo inh: -16.9%; JMJD2A Tudor: -23.8%; G9a block: inconclusive

How did O=C(CCC(=O)Nc1ccccc1Cl)N/N=C1\CCCc2ccccc21 do in these assays?
Sfp PPTase inh: inconclusive; BAZ2B block: 8.5%; HP1b chromo inh: 39.9%; JMJD2A Tudor: -9.2%; G9a block: 9.5%[59 µM]

What do the screens show for `CN(C)S(=O)(=O)c1ccc(S(=O)(=O)NCCN2CCOCC2)cc1`?
Sfp PPTase inh: -3.8%; BAZ2B block: -3.7%; HP1b chromo inh: 31.6%; JMJD2A Tudor: -5.2%; G9a block: -10.8%

How did O=C(CCc1ccccc1)Nc1c(F)c(F)c(F)c(F)c1F do in these assays?
Sfp PPTase inh: inconclusive; BAZ2B block: -1.5%; HP1b chromo inh: 14.4%; JMJD2A Tudor: -2.7%; G9a block: 37.4%

How did O=C(Nc1ccc(S(=O)(=O)N2CCCC2)cc1)c1ccc([N+](=O)[O-])o1 do in these assays?
HP1b chromo inh: 32.8%; JMJD2A Tudor: -19.9%

Results for C/C(=N\NC(=S)NC(C)C)c1ccc2c(c1)OCCO2 ?
Sfp PPTase inh: -7.0%; BAZ2B block: inconclusive; HP1b chromo inh: 50.1µM*; JMJD2A Tudor: inconclusive; G9a block: inconclusive

How did Cc1nn(CC(=O)OCC(=O)c2ccc(OC(F)F)cc2)c(C)c1[N+](=O)[O-] do in these assays?
BAZ2B block: 3.2%; HP1b chromo inh: 74.9%; JMJD2A Tudor: -16.3%; G9a block: 7.9%[2.33 µM]

What do the screens show for `CCOC(=O)c1sc(N2N=C(C)C(N=Nc3cccc(C)c3)C2=O)nc1C` (stereo not given)?
Sfp PPTase inh: -21.8%; BAZ2B block: -32.9%; HP1b chromo inh: -0.8%; JMJD2A Tudor: -25.7%[11.4 µM]; G9a block: 50.1µM*
